These results are taken from PubChem BioAssay (Tox21).

Records with an inconclusive call do not appear. Unmarked numbers belong to inactive results. Calls of active or inactive are those of the source. Unless noted, the call rests on the fitted dose curve; in most records, active means well fitted curve in the direction sought with a large enough effect in the repeat runs; inconclusive means weak or mixed curves; inactive means no such curve, though single readings can be large; an effect the other way counts as inactive or inconclusive.

Experiment [1] concerns the target Luciferin 4-monooxygenase (Photinus pyralis) (UniProt P08659). Kind of experiment: qHTS assay to identify small molecule inhibitors of firefly luciferase (AID 1224835). Further: nearly all actives have a fitted effect of over 25% in size. Further: potency means the concentration at half of the fitted maximal effect. The method in brief:
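Quantitative HTS format; KM concentrations of both substrates. Purified P. pyralis FLuc activity quantified from luminescence images.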
For orientation: qHTS replaces the single test concentration by a dilution series.

Experiment [2] is described as follows: qHTS assay to identify small molecule agonists of the constitutive androstane receptor (CAR) signaling pathway - cell viability counter screen (AID 1224836). Further: series mostly up to about 92 µM; nearly all actives have a fitted effect of over 45% in size. The method in brief: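 Double-stable HepG2 hepatoma cells (hCAR plus CYP2B6-2.2kb) are treated for 23 h at 37 C with test compounds in 15-point concentration series. PK11195 at 0.75 uM final is co-added. Cell viability is quantified by CellTiter-Fluor.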

A short description of experiment [3]: qHTS assay to identify small molecule antagonists of the constitutive androstane receptor (CAR) signaling pathway - cell viability counter screen (AID 1224837). Further: series mostly up to about 92 µM; nearly all actives have a fitted effect of over 45% in size. The method in brief:
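Fluorescence from CellTiter-Fluor served as the viability signal. Human hepatoma HepG2 cells stably bearing hCAR and CYP2B6-2.2kb received compound plus CITCO (50 nM final) for 23 hr.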

In experiment [4] the target is Nuclear receptor subfamily 1 group I member 3 (Homo sapiens) (UniProt Q14994). Kind of experiment: qHTS assay to identify small molecule antagonists of the constitutive androstane receptor (CAR) signaling pathway (AID 1224838).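 Further: HepG2 cells stably expressing hCAR with CYP2B6 luciferase reporter stimulated by CITCO; nearly all actives have a fitted effect of over 40% in size.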 Further: potency means the concentration at half of the fitted maximal effect. A digest of the protocol: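 Quantitative HTS in double-stable HepG2-CYP2B6-hCAR cells. After 4 h plating, cells get compound (15 concentrations) and CITCO at 50 nM final, incubate 24 h at 37 C, then ONE-Glo luminescence is read.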
Nuclear receptor subfamily 1 group I member 3 (Homo sapiens), sequence (Q14994 whole entry, looked up): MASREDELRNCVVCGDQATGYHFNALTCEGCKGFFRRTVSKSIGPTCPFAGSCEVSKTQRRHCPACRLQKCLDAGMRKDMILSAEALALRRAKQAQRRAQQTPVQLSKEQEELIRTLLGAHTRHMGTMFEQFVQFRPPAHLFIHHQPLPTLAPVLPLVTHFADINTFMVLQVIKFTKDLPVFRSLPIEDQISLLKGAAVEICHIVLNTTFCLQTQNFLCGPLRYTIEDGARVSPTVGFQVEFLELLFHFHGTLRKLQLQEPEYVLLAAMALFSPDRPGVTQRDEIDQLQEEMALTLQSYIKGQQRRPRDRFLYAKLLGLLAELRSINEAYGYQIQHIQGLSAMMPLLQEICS

A short description of experiment [5]: qHTS assay to identify small molecule antagonists of the estrogen related receptor signaling pathway with the pleiotropic PPARgamma coactivator (PGC) from Tox21 10K library - cell viability counter screen (AID 1224840; active means well fitted cell-killing curve with a large enough effect in the repeat runs, not every such curve was filed as active; further: nearly all actives have a fitted effect of over 40% in size; further: potency means the concentration at half of the fitted maximal effect). The method in brief:
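Compounds in DMSO, alongside positive and negative controls, were pinned onto PGC/ERR cells (2,000 per well). Exposure lasted 17.5 hours at 37 C, followed by a 30-minute CellTiter-Fluor incubation and fluorescence reading.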

Experiment [6] in a line: qHTS assay to identify small molecule antagonists of the estrogen related receptor signaling pathway with the pleiotropic PPARgamma coactivator (PGC) from Tox21 10K library (AID 1224841; call rule not given here; further: actives are mostly falling curves and most rising ones were filed inactive; nearly all actives have a fitted effect of over 50% in size; further: potency means the concentration at half of the fitted maximal effect; on activity, negative = inhibition: series mostly up to about 92 µM). The method in brief:
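Compound exposure ran 18 hours at 37 C in PGC/ERR cells (2,000/well) that had first rested 6 hours in a 37 C/5% CO2 incubator. Luciferase activity was then detected with One-Glo after a 30-minute room-temperature step.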

The nature of experiment [7]: qHTS assay to identify small molecule agonists of the estrogen related receptor signaling pathway with the pleiotropic PPARgamma coactivator (PGC) from Tox21 10K library (AID 1224842). Further: nearly all actives have a fitted effect of over 15% in size. Further: potency means the concentration at half of the fitted maximal effect. The method in brief:
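PGC/ERR reporter cells (NTP line) were seeded 2,000 per well, rested 6 h at 37 C/5% CO2, then pin-dosed with compounds in DMSO for 18 h at 37 C; luciferase read by One-Glo luminescence after 30 min at room temperature.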

For experiment [8], the target named is Thyrotropin receptor (Homo sapiens) (UniProt P16473). In words: qHTS assay to identify small molecule agonists of the thyroid stimulating hormone receptor (TSHR) signaling pathway (AID 1224843; calls by dose curve; further: nearly all actives have a fitted effect of over 45% in size; further: potency means the concentration at half of the fitted maximal effect). A digest of the protocol: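 TSHR-expressing HEK293 cells (800 per well) were exposed to compounds for 30 min at room temperature. cAMP was then detected by HTRF competition with cAMP-d2 and anti-cAMP cryptate, read after 1 h at room temperature. Fifteen concentrations, triplicate.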
Thyrotropin receptor (Homo sapiens), sequence (P16473 whole entry, looked up): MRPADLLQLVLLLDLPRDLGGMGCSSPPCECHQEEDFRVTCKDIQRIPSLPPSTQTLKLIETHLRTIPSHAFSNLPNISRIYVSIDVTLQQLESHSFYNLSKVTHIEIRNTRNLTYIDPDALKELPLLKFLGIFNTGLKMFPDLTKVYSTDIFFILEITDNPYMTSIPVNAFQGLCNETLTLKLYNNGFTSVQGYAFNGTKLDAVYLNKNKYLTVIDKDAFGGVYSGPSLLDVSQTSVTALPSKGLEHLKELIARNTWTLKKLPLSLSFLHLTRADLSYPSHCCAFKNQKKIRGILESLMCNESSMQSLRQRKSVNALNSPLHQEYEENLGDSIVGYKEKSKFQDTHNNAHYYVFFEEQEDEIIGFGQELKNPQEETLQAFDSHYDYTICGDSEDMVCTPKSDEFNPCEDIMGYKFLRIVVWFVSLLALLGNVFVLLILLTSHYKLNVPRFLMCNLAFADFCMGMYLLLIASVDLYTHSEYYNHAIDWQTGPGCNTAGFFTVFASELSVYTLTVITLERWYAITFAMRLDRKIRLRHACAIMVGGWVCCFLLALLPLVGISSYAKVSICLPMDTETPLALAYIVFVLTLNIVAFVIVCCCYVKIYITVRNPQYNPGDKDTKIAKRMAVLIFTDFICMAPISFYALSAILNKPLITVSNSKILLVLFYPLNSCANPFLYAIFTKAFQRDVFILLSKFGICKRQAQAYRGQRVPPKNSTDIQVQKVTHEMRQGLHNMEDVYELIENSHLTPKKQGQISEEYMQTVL

The nature of experiment [9]: qHTS assay to identify small molecule antagonists of the estrogen related receptor (ERR) signaling pathway from Tox21 library - cell viability counter screen (AID 1224834). Further: nearly all actives have a fitted effect of over 30% in size. Further: potency means the concentration at half of the fitted maximal effect. The method in brief: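 Viability readout (CellTiter-Fluor fluorescence, 30 min at 37 C) multiplexed with the ERR assay; cells treated 17.5 h at 37 C with compounds delivered in DMSO.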
Experiment [10] addresses Nuclear receptor subfamily 1 group I member 3 (Homo sapiens) (UniProt Q14994). Kind of experiment: qHTS assay to identify small molecule agonists of the constitutive androstane receptor (CAR) signaling pathway (AID 1224839). Further: nearly all actives have a fitted effect of over 15% in size. Further: potency means the concentration at half of the fitted maximal effect.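 On activation: HepG2 cells stably carrying human CAR and a CYP2B6 luciferase reporter; series mostly up to about 92 µM.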 The method in brief: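 Readout: firefly luciferase luminescence via ONE-Glo. System: HepG2 double-stable for hCAR and CYP2B6-2.2kb. Conditions: 15-point compound titration, PK11195 at 0.75 uM final, 24 h incubation.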
On the % scale 0 is the no-effect control and ±100 the full control effect.

Luciferin 4-monooxygenase (Photinus pyralis), sequence (P08659 whole entry, looked up): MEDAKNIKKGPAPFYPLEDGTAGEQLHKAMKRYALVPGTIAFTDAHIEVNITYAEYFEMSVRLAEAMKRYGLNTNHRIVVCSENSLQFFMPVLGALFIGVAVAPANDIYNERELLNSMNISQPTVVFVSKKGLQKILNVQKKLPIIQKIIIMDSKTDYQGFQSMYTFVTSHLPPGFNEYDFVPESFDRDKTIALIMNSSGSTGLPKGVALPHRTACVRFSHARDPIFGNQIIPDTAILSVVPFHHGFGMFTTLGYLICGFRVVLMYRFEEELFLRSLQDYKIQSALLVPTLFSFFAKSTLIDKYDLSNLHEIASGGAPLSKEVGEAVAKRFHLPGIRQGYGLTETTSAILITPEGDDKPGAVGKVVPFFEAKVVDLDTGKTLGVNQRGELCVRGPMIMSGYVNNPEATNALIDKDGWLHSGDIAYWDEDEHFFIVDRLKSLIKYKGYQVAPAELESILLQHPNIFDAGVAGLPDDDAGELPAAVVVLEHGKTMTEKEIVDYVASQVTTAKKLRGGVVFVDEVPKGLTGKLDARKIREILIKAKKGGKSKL

Take `Nc1ccc(C(=O)O)c(O)c1`: the Potency result in experiment [1], in experiment [2], in experiment [3], in experiment [4], in experiment [5] and in experiment [6] was “inactive” each time. Moreover, the Potency entry in experiment [7] and in experiment [8] was “inactive” throughout.
Consider `O=[N+]([O-])c1ccc(O)cc1C(F)(F)F`, for which the Potency was 15.4 µM (active) in experiment [9] and 17.2 µM (active) in [5]. The Potency result in [10] and in [8] was “inactive” throughout.
Regarding `Nc1ccc(NCCO)c([N+](=O)[O-])c1`, in [9], the Potency is 48.6 µM (active). In addition, the Potency result in [10] and in [7] was “inactive” each time.
With `COc1cc2nc(N3CCN(C(=O)c4ccco4)CC3)nc(N)c2cc1OC`, in [2], the viability change, negative = cytotoxic is -2.7% [at 19 µM]. In addition, the activity change, negative = cytotoxicity in [3] is -2.45% [at 19 µM]. In [4], the activity, negative = inhibition was 3.26% [at 19 µM]. The activation in [10] is 0.371% [at 19 µM]; in experiment [8], -0.792% [at 19 µM].
As for `O=C1CCc2cc(OCCCCc3nnnn3C3CCCCC3)ccc2N1`, the Potency entry in experiment [1], in experiment [2], in experiment [3] and in experiment [5] was “inactive” throughout.
As to `O=C(c1ccc(O)c(O)c1)c1ccc(O)cc1O`, the Potency in [1] is 70.9 µM (active); in experiment [6], 68.5 µM (active). In addition, the Potency entry in [2], in [3], in experiment [10], in experiment [7] and in experiment [8] was “inactive” each time.
Take `CC(C)(C)c1csc(-c2cc3cc(OCc4ccccc4CC(=O)O)ccc3o2)n1`: the Potency in [1] was 5.03 µM (active). In addition, the Potency result in [2], in experiment [3], in experiment [4], in [5] and in experiment [8] was “inactive” throughout.
For `CC1(C)[C@@H](O)CC[C@]2(C)[C@H]3C(=O)C=C4[C@@H]5C[C@@](C)(C(=O)O)CC[C@]5(C)CC[C@@]4(C)[C@]3(C)CC[C@@H]12`, the Potency result in experiment [1], in experiment [2], in [3], in experiment [4], in experiment [10] and in experiment [5] was “inactive” each time. The Potency result in experiment [7] and in experiment [8] was “inactive” throughout.
Consider `c1ccc(C(O[C@@H]2CCCN(CCc3ccc4c(c3)OCO4)C2)c2ccccc2)cc1`, for which the Potency result in experiment [1], in [2] and in experiment [3] was “inactive” in each case.
On to `O=c1c(O)c(-c2ccc(O)cc2O)oc2cc(O)cc(O)c12`, for which the Potency entry in experiment [2], in [3], in experiment [10], in experiment [5] and in experiment [8] was “inactive” in each case.
As to `Cc1cc(C(C#N)c2ccc(Cl)cc2)c(Cl)cc1NC(=O)c1cc(I)cc(I)c1O` (stereo unspecified), the Potency result in experiment [2], in experiment [3], in experiment [5] and in experiment [7] was “inactive” each time.
As for `Oc1ccccc1O`, the Potency in experiment [9] is 43.8 µM (active). The Potency result in experiment [2] and in [8] was “inactive” each time.
As for `CCCC(=O)OCOC(=O)C1=C(C)NC(C)=C(C(=O)OC)C1c1cccc(Cl)c1Cl` (stereo unspecified), the Potency entry in experiment [9], in [2], in experiment [5] and in [8] was “inactive” each time.
Regarding `CCCc1ccc(OCC(=O)N2CCN(C(=O)COc3ccc(CCC)cc3OC)CC2)c(OC)c1`, the Potency entry in experiment [1], in [2], in experiment [10], in experiment [7] and in experiment [8] was “inactive” throughout.
On to `CN1CCC[C@@H]1CCO[C@](C)(c1ccccc1)c1ccc(Cl)cc1`, for which, in [9], the Potency is 26.6 µM (active). For the same compound, the Potency result in experiment [6] and in experiment [7] was “inactive” each time.
Consider `COC(=O)Nc1nc2ccc(C(=O)c3ccccc3)cc2[nH]1`, for which the Potency result in [2], in experiment [3], in experiment [4] and in experiment [8] was “inactive” throughout.
For the compound `O=C1CCc2ccc(OCCCCN3CCN(c4cccc(Cl)c4Cl)CC3)cc2N1`, the Potency in experiment [9] was 26.6 µM (active); in experiment [6], 11.9 µM (active). Also, the Potency result in experiment [7] is “inactive”.
Regarding `CC(C)=CCC1=C(O)c2ccccc2C(=O)C1=O`, the Potency entry in [4] and in experiment [7] was “inactive” in each case. Moreover, the Potency is 27.1 µM (active) in [10] and 2.42 µM (active) in [6].
As to `S=C([S-])NCCNC(=S)[S-].S=C([S-])NCCNC(=S)[S-].[Mn+2].[Zn+2]`, the Potency in experiment [1] was 15.5 µM (active). Moreover, the Potency result in experiment [3], in experiment [5] and in experiment [8] was “inactive” in each case.
For the compound `C#C[C@]1(OC(C)=O)CC[C@H]2[C@@H]3CCC4=C/C(=N/O)CC[C@@H]4[C@H]3CC[C@@]21CC`, the Potency entry in experiment [1], in experiment [2], in experiment [3], in [4], in experiment [10] and in experiment [5] was “inactive” in each case. The Potency result in experiment [7] was “inactive”.
With `COc1c(C)c2c(c(O)c1C/C=C(\C)CCC(=O)OCCN1CCOCC1)C(=O)OC2`, the Potency result in experiment [1], in experiment [2], in experiment [3], in experiment [10], in experiment [5] and in experiment [6] was “inactive” throughout. In addition, the Potency entry in experiment [8] is “inactive”. In addition, the Potency was 1.06 µM (active) in experiment [4] and 0.237 µM (active) in experiment [7].
For `CN1CCCCC1CCN1c2ccccc2Sc2ccc(S(C)=O)cc21` (stereo unspecified), the Potency entry in experiment [1], in experiment [2], in experiment [3], in experiment [10] and in [8] was “inactive” throughout.
Consider `CN(C)[C@@H](CCOc1cccc2ccccc12)c1ccccc1`, for which the Potency entry in experiment [3], in [4], in experiment [10] and in experiment [7] was “inactive” each time. Further, the Potency in experiment [8] is 33.5 µM (active).
As to `CCCCCCCCCCCCOC(=O)c1ccc(O)cc1`, the Potency entry in experiment [2], in experiment [3], in experiment [10] and in [5] was “inactive” each time.
As for `Oc1cc(Cl)cc(Cl)c1Cl`, the Potency result in experiment [2], in experiment [3], in [4], in [10] and in experiment [8] was “inactive” in each case.
As to `CCCCCC(C)OC(=O)COc1ccc(Cl)c2cccnc12` (stereo unspecified), the Potency result in [1], in experiment [2], in experiment [3], in [4], in [10] and in experiment [5] was “inactive” throughout.
With `C#C[C@]1(OC(C)=O)CC[C@H]2[C@@H]3CCC4=C[C@@H](OC(C)=O)CC[C@@H]4[C@H]3CC[C@@]21C`, the Potency entry in [2], in [3], in experiment [10], in [5], in [7] and in [8] was “inactive” in each case.
Turning to `CCCCN(CCCC)CC(O)c1cc(Cl)cc2c1-c1ccc(Cl)cc1/C2=C/c1ccc(Cl)cc1` (stereo unspecified), the Potency in experiment [9] is 26.6 µM (active). Besides, the Potency entry in experiment [2], in [6], in experiment [7] and in [8] was “inactive” throughout.
As to `COc1cc(/C=C/c2ccccc2)oc(=O)c1`, the Potency was 7.35 µM (active) in experiment [1], 7.96 µM (active) in [10] and 5.64 µM (active) in [7]. In addition, the Potency result in experiment [2], in experiment [3], in [4], in experiment [5] and in experiment [8] was “inactive” throughout.
With `O=C(/C=C/c1ccc(O)c(O)c1)O[C@@H](C(=O)O)[C@@H](OC(=O)/C=C/c1ccc(O)c(O)c1)C(=O)O`, the Potency entry in experiment [2], in [4], in experiment [10] and in [5] was “inactive” each time.
For the compound `CCc1oc2ccccc2c1C(=O)c1cc(I)c(O)c(I)c1`, the Potency entry in [1], in [2], in experiment [3], in experiment [5] and in experiment [8] was “inactive” each time.
In the case of `OC12N=C(c3ccccc3)SC1Cc1cc(Cl)ccc12` (stereo unspecified), the Potency was 35.6 µM (active) in experiment [1] and 8.63 µM (active) in [7]. The Potency result in experiment [2], in experiment [3] and in [6] was “inactive” throughout.
